From the supplement of paper PMC6555819 come the findings set out here.

The experiment has as its system FXR:RXRa (NR concentration 270 nM, RXRa partner concentration 90 nM). The experiment can be described thus: PBM binding z-score (relative to random genomic background probes); higher = stronger binding; sequences stand for … in GC…GCGATTGACAGCGTAGAATGAAGG
In a few lines: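 Probes were double-stranded and carried 34-nt variable regions with direct-repeat seeds, single-nucleotide variants, half-site ablations and random human genomic background sequences, printed on custom Agilent 4×180K protein-binding microarrays. Arrays were incubated 1 h with ligand-free nuclear receptor dimers in PBS pH 7.4, 2% milk, 0.02% Triton X-100, 1 mM DTT, 0.2 mg/mL BSA and 0.4 mg/ml salmon testes DNA. Antibodies against each partner (one per run) detected binding, and scanned fluorescence was regression-normalized. Binding z-scores use the random background probes as reference.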
Turning to TCTTGTAGATCAAGCAGGTTAGGAAAGCCTGAGT, the PBM binding z-score was -0.176.
The same measure for ATCTCTAGGTAGAGTTCAGTGAAAGATCGATAGA: 0.805.
As for GCTTGTAGAGCAAGGTTAAGAAAGACTAAGCTAA, the PBM binding z-score is -0.0313.
Regarding CAAACTAGGTCAAATGTCAAAGTCGAGCCAACCA, the PBM binding z-score stood at 5.99.
Sequence TCATATAGGTATAGGTGAAAGTCGAACGATATGA registered a PBM binding z-score of 0.449.
The same measure for CAAACTAGGTCAAGAGATCAAAGTCCGCTTCCCG: 3.4.
The same measure for CCTGCTAGGTCAATCGTCAGCTAAAGCAGCTCGC: 3.35.
The sequence CGTCAAAGTTCAAGGTAACGTGACAGAAAGCAGC yielded a PBM binding z-score of 5.87.
The same measure for ATCGAAACGTCGAGGTGAGTATAGAGAAAGGGAA: -0.226; for AGCGAAAGGTCGTGAGGTGAGTATACAGAAAGGC: 5.99; for CGAACTAGGGCATTGACAGGACAGTGAATAGTAA: 0.151.
As for CGGACTGGGGCAAGGTTACCATAACGCACAGCCA, the PBM binding z-score stood at 0.491.
With AGCATGAGGTTACCAAAGATCAGGGAAACGCTTG, the PBM binding z-score came out at 1.94.
Next, CTAGCAAGGTGAACAAGGTCGTTGATTACTATTC: 1.2.
Turning to CTACTAAGGTGAACAAGGTCGTTGATTACTATTC, the PBM binding z-score came out at 1.84.
The same measure for CGTCCAAGGTCAAAGTTCAGTGAAGAGATGACGG: 7.9.
For TCTTGTAGATCAATAGAGGGTAAGAAAGTGCGCT, the PBM binding z-score was determined as 0.692.
The same measure for ATCGAAAGGTCGTGAGGTGCGTATACAGAAAGGC: 5.17; for CCTATTAGTTGAGCATAAGGGCAACCGAAGCTCG: 0.0961.
Next, TCTTGTAGATCAACAGGAGGTTAAAAAAGATCGA: 0.243.
The sequence TGAATGAGGTTAAAGTTCAGGGAACGTGGCGTCG came in with a PBM binding z-score of 5.71.
Take ATCTCTAGGTAAGACTCAATTCAGTGAAGAACGC: the PBM binding z-score stood at 0.446.
Take AGTCAAAGTTCATCTAGGTAACGTATGATATGCT: the PBM binding z-score was 6.72.
GCTATTAGTAGAAAGGGCAACCGAATGATTCTCG: the PBM binding z-score is -0.219.
Take ATCCAAAGGTCGAAGGTGAGTATACCCACCCGAA: the PBM binding z-score worked out at 5.05.
Take TGAATGAGGTTATATGATCAGGGAACGTTGCAAA: the PBM binding z-score was determined as 1.85.
For the sequence CCTAGTTGGTCAGAAGGTCACACACCGGATATGA, the PBM binding z-score was 3.53.
In the case of ATCTCTAGGTAAAAGTTCAGTGAATCCCGAGGAT, the PBM binding z-score was 0.943.
Regarding TCGAGTAGGTTAGTTGGGGCATTCAGCCAACATA, the PBM binding z-score was found to be 0.131.
As for TCTGCTAGGTCAGTTGGTCAGCTATCGAGCTGCC, the PBM binding z-score is 0.915.
The same measure for ACAGACAGGTGATGATGGTAACTCAGGCTATCAT: 0.142.
The same measure for TAGCATAGGTCATTGGGCCAGTATAGTACGCATC: 6.02.
CCTACTTGGCCAAGGTCATTGATCAGTCAAAGCA: the PBM binding z-score was 3.65.
Sequence CCAGACAGGTGAGAAGGTCACTCAGCCTCGATTA came in with a PBM binding z-score of 2.4.
Turning to ACTAGTAGTTGACTTAGGGCAACCGATACGACGC, the PBM binding z-score was -0.211.
Next, ATCTCTAGGTAAGACTCAGTTCAGTGACGAACGC: 0.592; ATATATAGGTTATCGGGTCATTCAGTTTGCGCAT: 3.94.
For AGTCAATGTTCACTAGGTAACGTAAGATTCAGCT, the PBM binding z-score is -0.318.
Next, ACTACTTGGTCAGCTGAGGTCACACACAATTCGG: 3.83; TCTCTGAGGACACGAAAGGTCAGAGCTCGACATC: 3.12.
